Results as given in PubChem BioAssay (EPA / NIEHS).
Activity calls are given as the source filed them. The calls were made as follows: active = hit-call score of the fitted dose curve at least 0.9, where 1 is the maximum; inactive = score below 0.9.

experiment: ATG_MRE_CIS: Attagene CIS-FACTORIAL HepG2 Assay for human Metal Responsive Element (MRE) (AID 2282954); conditions: HepG2 MRE cis-reporter transcription, Attagene multiplex; actives raise or lower the signal
Procedure: ATG_CIS is a cell-based, multiplexed-readout assay that uses HepG2, a human liver cell line, with measurements taken at 24 hours after chemical dosing in a 24-well plate.ATG_MRE_CIS is one of 52 assay component(s) measured or calculated from the ATG_CIS assay. It is designed to make measurements of mRNA induction, a form of inducible reporter, as detected with fluorescence intensity signals by Reverse transcription polymerase chain reaction (RT-PCR) and Capillary electrophoresis technology.Data from the assay component ATG_MRE_CIS was analyzed into 1 assay endpoint. This assay endpoint, ATG_MRE_CIS, was analyzed with bidirectional fitting relative to DMSO as the negative control and baseline of activity. Using a type of inducible reporter, measures of mRNA for gain or loss-of-signal activity can be used to understand the reporter gene at the transcription factor-level as they relate to the gene MTF1. Furthermore, this assay endpoint can be referred to as a primary readout, because this assay has produced multiple assay endpoints where this one serves a reporter gene function. To generalize the intended target to other relatable targets, this assay endpoint is annotated to the dna binding intended target family, where the subfamily is zinc finger.
Human liver HepG2 cells are transiently transfected with multiple reporter transcription units (MRTUs) in 6-well plates using FuGene 6 reagent (Roche; 3 ml FuGene/1 mg DNA). The MRTU constructs are regulated by a cis-regulating element (promoter). […] A major difference between the CIS and TRANS system is that in CIS activities of endogenous TFs are measured, whereas the TRANS assay evaluates changes in activities of exogenous, chimeric NR-Gal4 proteins. […] At the end of 24 hour incubation, total RNA was isolated using TriZol reagent (Invitrogen). The isolated RNA is then reverse-transcribed using oligo(dT) primer and Mo-MLV reverse transcriptase (Invitrogen) with DNAse I (Ambion) treatment for 30 min. The one-tenth of the produced cDNA was amplified by PCR using Taq DNA polymerase (Invitrogen) and two reporter sequence-specific primers. The PCR products were fluorescently labeled by primer extension with 6-arboxyfluorescein (6-FAM) 5'-labeled reporter sequence-specific primer (2 min at 95 C, 20 s at 68 C and 10 min at 72 C) and these products were digested with 5U of HpaI (New England Biolabs) for 2h at 37 C. The fragments were purified using Qiaquick PCR columns (Qiagen), analyzed on an ABI 3130xL genetic analyzer (Applied Biosystems) with peak positions identified by using a set of X-rhodamine (ROX)-labeled MapMarker1000 molecular weight standards (BioVentures). The raw capillary electrophoresis data was processed using Attagraph software (Attagene).

outcome, inactive:
COc1ccc(N=Nc2cc(C)c(N=Nc3ccc(S(=O)(=O)O)cc3)cc2OC)cc1
C=C(CC(=O)O)C(=O)O
C=C(C#N)C(=O)OCC
CC(C)C(OC(=O)c1ccccc1)C(C)(C)COC(=O)c1ccccc1 (stereo not given)
CCC1(C)NC(=O)NC1=O (stereo not given)
CN(C)c1ccncc1
NCc1ccco1
C=C(C)C(=O)OCCOC1CC2CC1C1C=CCC21 (stereo not given)
CCCCCC(=O)CC
CCCN(CCC)S(=O)(=O)c1ccc(C(=O)O)cc1
CC(=O)CC(=O)Nc1ccc(C)cc1C
Nc1ccn([C@H]2CS[C@@H](CO)O2)c(=O)n1
CCCC[P+](CCCC)(CCCC)CCCC
CC=Cc1ccc(OC)c(OC)c1
CCNCCO
CCCCCCCCN1CCCC1=O
Cc1ccc(S(N)(=O)=O)cc1
Cc1cc(S(=O)(=O)O)ccc1N=Nc1c(O)ccc2ccccc12
CCCCCCC(CO)CCCC (stereo not given)
Nc1ccc(NCCO)c([N+](=O)[O-])c1
COC(C)(C)CCCC(C)CC=O (stereo not given)
CCCCCCCCCCCC(=O)OCC(O)CO (stereo not given)
COC(C)(C)CC(C)=O
CC(O)C1CCCCC1 (stereo not given)
CCCCC(CC)C(=O)OC(C)C (stereo not given)
CCCCC(CC)COC(C)=O (stereo not given)
COC(=O)c1cccnc1
CC/C=C\CCOC(=O)CC
O=C1OC(=O)c2c(Cl)c(Cl)c(Cl)c(Cl)c21
CC(C)(CO)[C@@H](O)C(=O)NCCC(=O)O
OCc1cccc(Oc2ccccc2)c1
CCC(=O)O[C@@H]1C[C@H]2CC[C@]1(C)C2(C)C
ON=C1CCCCC1
CCCCCCCCCCCCCCCC(=O)OC/C=C(C)/C=C/C=C(C)/C=C/C1=C(C)CCCC1(C)C
CCOC(=O)CC(C)O (stereo not given)
COc1ccccc1[N+](=O)[O-]

AC50, active:
CC1(C)C2=CCCC(C)(C)[C@]23CC[C@H]1C3 100 µM
CC(C)(C)CC(C)(C)c1ccc(OCCOCC[N+](C)(C)Cc2ccccc2)cc1 8.35 µM
CC(=O)C1(C)CC2=C(CCCC2(C)C)CC1C (stereo not given) 160 µM
N#Cc1ccc(CC(=O)c2cccc(C(F)(F)F)c2)cc1 100 µM
